Among the data in PMC11006913 are binding signal values, retold here.

Positions count from the first letter of the chain named.

What all share (test): PBM; 200 nM protein, PBS
What all share (settings): dsDNA, one strand shown

For experiment [1], the target named is HOXB9 (Homo sapiens, UniProt P17482 171-250, T197M).
Experiment [2] deals with HOXC10 (Homo sapiens, UniProt Q9NYD6 254-340).
The target of experiment [3] is HOXB9 (Homo sapiens, UniProt P17482 171-250).
The target in experiment [4] is HOXD13 (Homo sapiens, UniProt P35453 263-343, T313R).
HOXD13 (Homo sapiens, UniProt P35453 263-343, T313R), sequence (P35453 263-343 T313R): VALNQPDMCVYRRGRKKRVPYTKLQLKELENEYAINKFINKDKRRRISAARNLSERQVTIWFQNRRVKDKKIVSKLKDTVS
Experiment [5] has as its target HOXC9 (Homo sapiens, UniProt P31274 178-260, R193K).
In experiment [6] the target is HOXD13 (Homo sapiens, UniProt P35453 263-343).
HOXD13 (Homo sapiens, UniProt P35453 263-343), sequence (P35453 263-343): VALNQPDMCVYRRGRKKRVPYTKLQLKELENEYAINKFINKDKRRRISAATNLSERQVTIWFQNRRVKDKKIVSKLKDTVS
In experiment [7] the target is HOXC10 (Homo sapiens, UniProt Q9NYD6 254-340, K271E).
HOXC10 (Homo sapiens, UniProt Q9NYD6 254-340, K271E), sequence (Q9NYD6 254-340 K271E): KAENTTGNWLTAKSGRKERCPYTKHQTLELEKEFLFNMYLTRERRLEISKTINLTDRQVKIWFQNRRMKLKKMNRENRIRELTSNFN
Experiment [8] deals with HOXD13 (Homo sapiens, UniProt P35453 263-343, T313A).
HOXD13 (Homo sapiens, UniProt P35453 263-343, T313A), sequence (P35453 263-343 T313A): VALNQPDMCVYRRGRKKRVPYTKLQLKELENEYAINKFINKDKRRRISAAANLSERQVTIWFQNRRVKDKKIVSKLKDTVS
In experiment [9] the target is HOXB9 (Homo sapiens, UniProt P17482 171-250, R186Q).
HOXB9 (Homo sapiens, UniProt P17482 171-250, R186Q), sequence (P17482 171-250 R186Q): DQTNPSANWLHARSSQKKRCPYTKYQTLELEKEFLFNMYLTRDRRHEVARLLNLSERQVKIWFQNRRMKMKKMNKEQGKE
Experiment [10] deals with HOXC9 (Homo sapiens, UniProt P31274 178-260, R222W).
HOXC9 (Homo sapiens, UniProt P31274 178-260, R222W), sequence (P31274 178-260 R222W): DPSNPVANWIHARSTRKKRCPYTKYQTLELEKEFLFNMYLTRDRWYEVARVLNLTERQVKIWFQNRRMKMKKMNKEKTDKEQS
In experiment [11] the target is HOXC9 (Homo sapiens, UniProt P31274 178-260, K195R).
HOXC9 (Homo sapiens, UniProt P31274 178-260, K195R), sequence (P31274 178-260 K195R): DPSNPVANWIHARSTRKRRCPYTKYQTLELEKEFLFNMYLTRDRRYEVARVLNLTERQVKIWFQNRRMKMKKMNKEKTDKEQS
For experiment [12], the target named is HOXC9 (Homo sapiens, UniProt P31274 178-260).
HOXC9 (Homo sapiens, UniProt P31274 178-260), sequence (P31274 178-260): as the sequence (P31274 178-260 R222W) above, with W45R counted along it
Experiment [13] deals with T1, PAX4 (Homo sapiens, UniProt O43316 9-242, R200K).
T1 sequence: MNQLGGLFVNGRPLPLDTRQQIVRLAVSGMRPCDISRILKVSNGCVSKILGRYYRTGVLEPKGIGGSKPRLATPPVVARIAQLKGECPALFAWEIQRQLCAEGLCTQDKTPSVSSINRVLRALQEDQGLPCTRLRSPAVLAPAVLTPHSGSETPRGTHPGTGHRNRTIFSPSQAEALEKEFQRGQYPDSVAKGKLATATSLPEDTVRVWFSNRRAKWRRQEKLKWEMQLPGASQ

Experiment [14] has as its target T2, PAX4 (Homo sapiens, UniProt O43316 9-242).
T2 sequence: T1 sequence with K192R

The target of experiment [15] is HOXB6 (Homo sapiens, UniProt P17509 132-218, K202E).
HOXB6, sequence (P17509 132-218 K202E): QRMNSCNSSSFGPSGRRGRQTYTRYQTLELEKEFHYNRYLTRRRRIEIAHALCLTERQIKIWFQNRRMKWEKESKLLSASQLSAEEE
The target in experiment [16] is T3, PAX4 (Homo sapiens, UniProt O43316 9-242, R200Q).
T3 sequence: T1 sequence with K192Q

Experiment [17] deals with T4, PAX4 (Homo sapiens, UniProt O43316 9-242, F177V).
T4 sequence: T1 sequence with F169V, K192R

The target of experiment [18] is T5, PAX4 (Homo sapiens, UniProt O43316 9-242, F177Y).
T5 sequence: T1 sequence with F169Y, K192R

The target in experiment [19] is T6, PAX4 (Homo sapiens, UniProt O43316 9-242, R227W).
T6 sequence: T1 sequence with K192R, R219W

Experiment [20] concerns the target ALX4 (Homo sapiens, UniProt Q9H161 200-286).
Experiment [21] deals with PRRX1 (Homo sapiens, UniProt P54821 80-166, F113S).
PRRX1 (Homo sapiens, UniProt P54821 80-166, F113S), sequence (P54821 80-166 F113S): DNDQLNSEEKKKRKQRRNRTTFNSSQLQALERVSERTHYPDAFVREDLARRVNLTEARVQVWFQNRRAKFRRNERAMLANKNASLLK
The target in experiment [22] is ALX4 (Homo sapiens, UniProt Q9H161 200-286, Q225E).
ALX4 (Homo sapiens, UniProt Q9H161 200-286, Q225E), sequence (Q9H161 200-286 Q225E): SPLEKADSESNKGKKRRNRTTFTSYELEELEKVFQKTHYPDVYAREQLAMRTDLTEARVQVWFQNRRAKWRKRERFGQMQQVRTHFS
Experiment [23] addresses ALX1 (Homo sapiens, UniProt Q15699 118-204, L144V).
The target in experiment [24] is ALX3 (Homo sapiens, UniProt O95076 139-225, N203Q).
ALX3 (Homo sapiens, UniProt O95076 139-225, N203Q), sequence (O95076 139-225 N203Q): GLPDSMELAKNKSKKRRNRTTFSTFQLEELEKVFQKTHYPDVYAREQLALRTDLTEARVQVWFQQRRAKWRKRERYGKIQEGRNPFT
The target of experiment [25] is ALX3 (Homo sapiens, UniProt O95076 139-225).
ALX3 (Homo sapiens, UniProt O95076 139-225), sequence (O95076 139-225): as the sequence (O95076 139-225 N203Q) above, with Q65N counted along it
Experiment [26] has as its target ALX3 (Homo sapiens, UniProt O95076 139-225, L168Q).
The target in experiment [27] is ALX3 (Homo sapiens, UniProt O95076 139-225, L168V).
ALX3 (Homo sapiens, UniProt O95076 139-225, L168V), sequence (O95076 139-225 L168V): as the sequence (O95076 139-225 N203Q) above, with L30V, Q65N counted along it
Experiment [28] deals with HESX1 (Homo sapiens, UniProt Q9UBX0 95-180, F115L).
HESX1, sequence (Q9UBX0 95-180 F115L): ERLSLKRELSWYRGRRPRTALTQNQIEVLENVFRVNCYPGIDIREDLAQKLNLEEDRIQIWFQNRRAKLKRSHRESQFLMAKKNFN
The target in experiment [29] is ALX3 (Homo sapiens, UniProt O95076 139-225, N203S).
ALX3 (Homo sapiens, UniProt O95076 139-225, N203S), sequence (O95076 139-225 N203S): as the sequence (O95076 139-225 N203Q) above, with Q65S counted along it
In experiment [30] the target is PRRX1 (Homo sapiens, UniProt P54821 80-166).
PRRX1 (Homo sapiens, UniProt P54821 80-166), sequence (P54821 80-166): as the sequence (P54821 80-166 F113S) above, with S34F counted along it
In experiment [31] the target is PROP1 (Homo sapiens, UniProt O75360 56-141).
PROP1 (Homo sapiens, UniProt O75360 56-141), sequence (O75360 56-141): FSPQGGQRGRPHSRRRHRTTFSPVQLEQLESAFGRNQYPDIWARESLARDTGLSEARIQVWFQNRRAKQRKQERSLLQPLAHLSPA
For experiment [32], the target named is PROP1 (Homo sapiens, UniProt O75360 56-141, R99H).
PROP1 (Homo sapiens, UniProt O75360 56-141, R99H), sequence (O75360 56-141 R99H): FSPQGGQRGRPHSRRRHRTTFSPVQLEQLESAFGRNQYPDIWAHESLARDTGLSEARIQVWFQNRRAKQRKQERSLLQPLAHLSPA
The target of experiment [33] is PROP1 (Homo sapiens, UniProt O75360 56-141, F88S).
PROP1 (Homo sapiens, UniProt O75360 56-141, F88S), sequence (O75360 56-141 F88S): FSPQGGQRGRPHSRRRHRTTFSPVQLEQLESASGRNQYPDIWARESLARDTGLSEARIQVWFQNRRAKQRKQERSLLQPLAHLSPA

HOXC9 (Homo sapiens, UniProt P31274 178-260, R193K), sequence (P31274 178-260 R193K): as the sequence (P31274 178-260 R222W) above, with R16K, W45R counted along it
HOXB9 (Homo sapiens, UniProt P17482 171-250, T197M), sequence (P17482 171-250 T197M): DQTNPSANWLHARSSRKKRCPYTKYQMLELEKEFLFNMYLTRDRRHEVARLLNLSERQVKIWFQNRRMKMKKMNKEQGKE
HOXB9 (Homo sapiens, UniProt P17482 171-250), sequence (P17482 171-250): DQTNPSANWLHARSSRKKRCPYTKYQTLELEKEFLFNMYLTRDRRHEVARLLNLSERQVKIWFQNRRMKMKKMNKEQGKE
ALX4 (Homo sapiens, UniProt Q9H161 200-286), sequence (Q9H161 200-286): as the sequence (Q9H161 200-286 Q225E) above, with E26Q counted along it
ALX1, sequence (Q15699 118-204 L144V): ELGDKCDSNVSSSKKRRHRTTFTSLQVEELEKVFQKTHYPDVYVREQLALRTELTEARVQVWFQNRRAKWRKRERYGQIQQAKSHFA
HOXC10 (Homo sapiens, UniProt Q9NYD6 254-340), sequence (Q9NYD6 254-340): as the sequence (Q9NYD6 254-340 K271E) above, with E18K counted along it
ALX3 (Homo sapiens, UniProt O95076 139-225, L168Q), sequence (O95076 139-225 L168Q): as the sequence (O95076 139-225 N203Q) above, with L30Q, Q65N counted along it

Take ATAAAATA: the binding signal is 9.86 upbm affinity estimate (log intensity, higher = more binding, comparable within an allelic series) in [1]; 12.3 upbm affinity estimate (log intensity, higher = more binding, comparable within an allelic series) in experiment [2]; 11.8 upbm affinity estimate (log intensity, higher = more binding, comparable within an allelic series) in experiment [3]; 10.8 upbm affinity estimate (log intensity, higher = more binding, comparable within an allelic series) in experiment [4]; 12.5 upbm affinity estimate (log intensity, higher = more binding, comparable within an allelic series) in experiment [5]; 11.8 upbm affinity estimate (log intensity, higher = more binding, comparable within an allelic series) in experiment [6]. For the same sequence, the binding signal in experiment [7] was 11.7 upbm affinity estimate (log intensity, higher = more binding, comparable within an allelic series); in [8], 11.6 upbm affinity estimate (log intensity, higher = more binding, comparable within an allelic series); in experiment [9] it was 11.4 upbm affinity estimate (log intensity, higher = more binding, comparable within an allelic series); in experiment [10], 11.3 upbm affinity estimate (log intensity, higher = more binding, comparable within an allelic series).

With CCGCTCCG, the binding signal in [1] was 8.44 upbm affinity estimate (log intensity, higher = more binding, comparable within an allelic series); in experiment [11], 9.63 upbm affinity estimate (log intensity, higher = more binding, comparable within an allelic series); in experiment [3], 8.59 upbm affinity estimate (log intensity, higher = more binding, comparable within an allelic series); in [12], 9.73 upbm affinity estimate (log intensity, higher = more binding, comparable within an allelic series); in [5], 9.74 upbm affinity estimate (log intensity, higher = more binding, comparable within an allelic series); in experiment [9], 8.66 upbm affinity estimate (log intensity, higher = more binding, comparable within an allelic series). The binding signal in experiment [10] was 9.7 upbm affinity estimate (log intensity, higher = more binding, comparable within an allelic series).

Turning to CCCCCAGA, the binding signal in experiment [1] was 8.56 upbm affinity estimate (log intensity, higher = more binding, comparable within an allelic series); in experiment [11], 9.67 upbm affinity estimate (log intensity, higher = more binding, comparable within an allelic series); in experiment [3], 8.41 upbm affinity estimate (log intensity, higher = more binding, comparable within an allelic series); in experiment [12] it was 9.59 upbm affinity estimate (log intensity, higher = more binding, comparable within an allelic series); in experiment [5], 9.69 upbm affinity estimate (log intensity, higher = more binding, comparable within an allelic series); in experiment [9], 8.47 upbm affinity estimate (log intensity, higher = more binding, comparable within an allelic series). In [10], the binding signal is 9.54 upbm affinity estimate (log intensity, higher = more binding, comparable within an allelic series).

For ATTAATAC, the binding signal is 10.1 upbm affinity estimate (log intensity, higher = more binding, comparable within an allelic series) in experiment [1]; 11.8 upbm affinity estimate (log intensity, higher = more binding, comparable within an allelic series) in experiment [13]; 12.2 upbm affinity estimate (log intensity, higher = more binding, comparable within an allelic series) in experiment [14]; 10.1 upbm affinity estimate (log intensity, higher = more binding, comparable within an allelic series) in experiment [15]; 11.8 upbm affinity estimate (log intensity, higher = more binding, comparable within an allelic series) in [16]; 10.6 upbm affinity estimate (log intensity, higher = more binding, comparable within an allelic series) in experiment [17]. In addition, the binding signal in [18] is 11.1 upbm affinity estimate (log intensity, higher = more binding, comparable within an allelic series); in [19] it was 11.1 upbm affinity estimate (log intensity, higher = more binding, comparable within an allelic series).

On to ATAAATTA, for which the binding signal in experiment [1] is 9.96 upbm affinity estimate (log intensity, higher = more binding, comparable within an allelic series); in [20], 13.6 upbm affinity estimate (log intensity, higher = more binding, comparable within an allelic series); in [13], 11.7 upbm affinity estimate (log intensity, higher = more binding, comparable within an allelic series); in experiment [21], 11.2 upbm affinity estimate (log intensity, higher = more binding, comparable within an allelic series); in experiment [14], 12.2 upbm affinity estimate (log intensity, higher = more binding, comparable within an allelic series); in experiment [15], 10 upbm affinity estimate (log intensity, higher = more binding, comparable within an allelic series). Moreover, the binding signal was 12.6 upbm affinity estimate (log intensity, higher = more binding, comparable within an allelic series) in experiment [22]; 11.4 upbm affinity estimate (log intensity, higher = more binding, comparable within an allelic series) in experiment [23]; 8.61 upbm affinity estimate (log intensity, higher = more binding, comparable within an allelic series) in [24]; 11.8 upbm affinity estimate (log intensity, higher = more binding, comparable within an allelic series) in [16]; 10.7 upbm affinity estimate (log intensity, higher = more binding, comparable within an allelic series) in [17]; 12.3 upbm affinity estimate (log intensity, higher = more binding, comparable within an allelic series) in [25]. For the same sequence, the binding signal in experiment [18] is 11 upbm affinity estimate (log intensity, higher = more binding, comparable within an allelic series); in experiment [26], 10.2 upbm affinity estimate (log intensity, higher = more binding, comparable within an allelic series); in experiment [10], 11 upbm affinity estimate (log intensity, higher = more binding, comparable within an allelic series); in experiment [27], 9.72 upbm affinity estimate (log intensity, higher = more binding, comparable within an allelic series); in experiment [28] it was 7.82 upbm affinity estimate (log intensity, higher = more binding, comparable within an allelic series); in experiment [19], 11 upbm affinity estimate (log intensity, higher = more binding, comparable within an allelic series). Moreover, the binding signal is 8.71 upbm affinity estimate (log intensity, higher = more binding, comparable within an allelic series) in experiment [29] and 13.3 upbm affinity estimate (log intensity, higher = more binding, comparable within an allelic series) in experiment [30].

In the case of GCCTTCCC, the binding signal was 8.39 upbm affinity estimate (log intensity, higher = more binding, comparable within an allelic series) in experiment [1]; 9.49 upbm affinity estimate (log intensity, higher = more binding, comparable within an allelic series) in [11]; 8.31 upbm affinity estimate (log intensity, higher = more binding, comparable within an allelic series) in experiment [3]; 9.55 upbm affinity estimate (log intensity, higher = more binding, comparable within an allelic series) in experiment [12]; 9.63 upbm affinity estimate (log intensity, higher = more binding, comparable within an allelic series) in experiment [5]; 6.64 upbm affinity estimate (log intensity, higher = more binding, comparable within an allelic series) in [31]. Besides, the binding signal in experiment [32] is 6.59 upbm affinity estimate (log intensity, higher = more binding, comparable within an allelic series); in experiment [9], 8.38 upbm affinity estimate (log intensity, higher = more binding, comparable within an allelic series); in experiment [10], 9.61 upbm affinity estimate (log intensity, higher = more binding, comparable within an allelic series); in experiment [33], 6.59 upbm affinity estimate (log intensity, higher = more binding, comparable within an allelic series).
